What was measured:
Test in all cases: DAPPL (digital affinity profiling via proximity ligation, sequencing); 10 mM Tris-HCl pH 7.5, 50 mM NaCl, 1 mM DTT, 4% glycerol, room temperature, 30 min; GST-TFs on glutathione beads, 16-mer random dsDNA library, 0.1% formaldehyde crosslink after washing; high values mean tight binding
Settings in all cases: protein: recombinant; tags: N-terminal GST; dsDNA, one strand shown
[1] = target: T1, FLI1 (Homo sapiens, UniProt Q01543 1-452)
T1 sequence: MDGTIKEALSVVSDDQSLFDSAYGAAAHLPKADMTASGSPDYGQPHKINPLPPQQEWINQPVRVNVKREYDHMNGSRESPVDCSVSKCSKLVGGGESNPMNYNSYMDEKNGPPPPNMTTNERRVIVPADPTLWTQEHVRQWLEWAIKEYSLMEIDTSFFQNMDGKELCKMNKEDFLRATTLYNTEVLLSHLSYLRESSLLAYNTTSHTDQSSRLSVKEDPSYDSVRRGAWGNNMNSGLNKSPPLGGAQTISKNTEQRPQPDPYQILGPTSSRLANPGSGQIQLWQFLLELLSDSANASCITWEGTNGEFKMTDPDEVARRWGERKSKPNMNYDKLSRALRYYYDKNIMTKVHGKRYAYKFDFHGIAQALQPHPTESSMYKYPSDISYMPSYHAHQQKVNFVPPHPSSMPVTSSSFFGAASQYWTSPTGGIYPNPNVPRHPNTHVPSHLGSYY
Summary of the method: (§1)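 GST fusions of human transcription factors were expressed in yeast and captured with glutathione beads. Once given DNA barcodes and pooled alongside a tag-only sample, they were incubated for 30 min at room temperature with 200 nmole of a random double-stranded 16-mer DNA library in Tris/NaCl/DTT/glycerol buffer, then washed, crosslinked (0.1% formaldehyde), proximity-ligated, PCR-amplified and sequenced on an Illumina NextSeq500. The binding signal of each hexamer is its read frequency for a factor divided by its frequency for the tag-only sample.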

[2] = target: T2, ELK1 (Homo sapiens, UniProt P19419 1-428)
T2 sequence: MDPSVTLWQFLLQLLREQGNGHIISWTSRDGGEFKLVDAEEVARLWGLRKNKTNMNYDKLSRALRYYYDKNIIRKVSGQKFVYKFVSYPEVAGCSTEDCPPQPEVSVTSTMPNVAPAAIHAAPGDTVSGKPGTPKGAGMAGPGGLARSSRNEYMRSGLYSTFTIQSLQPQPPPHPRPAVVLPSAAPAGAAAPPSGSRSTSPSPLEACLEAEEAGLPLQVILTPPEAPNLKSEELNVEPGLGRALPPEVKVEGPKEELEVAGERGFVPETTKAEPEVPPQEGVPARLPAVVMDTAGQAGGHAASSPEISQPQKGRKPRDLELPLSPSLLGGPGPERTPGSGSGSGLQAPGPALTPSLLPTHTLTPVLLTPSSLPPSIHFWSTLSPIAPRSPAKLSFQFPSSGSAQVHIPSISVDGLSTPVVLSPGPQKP
Summary of the method: as §1

[3] = target: T3, GABPA (Homo sapiens, UniProt Q06546 1-454)
T3 sequence: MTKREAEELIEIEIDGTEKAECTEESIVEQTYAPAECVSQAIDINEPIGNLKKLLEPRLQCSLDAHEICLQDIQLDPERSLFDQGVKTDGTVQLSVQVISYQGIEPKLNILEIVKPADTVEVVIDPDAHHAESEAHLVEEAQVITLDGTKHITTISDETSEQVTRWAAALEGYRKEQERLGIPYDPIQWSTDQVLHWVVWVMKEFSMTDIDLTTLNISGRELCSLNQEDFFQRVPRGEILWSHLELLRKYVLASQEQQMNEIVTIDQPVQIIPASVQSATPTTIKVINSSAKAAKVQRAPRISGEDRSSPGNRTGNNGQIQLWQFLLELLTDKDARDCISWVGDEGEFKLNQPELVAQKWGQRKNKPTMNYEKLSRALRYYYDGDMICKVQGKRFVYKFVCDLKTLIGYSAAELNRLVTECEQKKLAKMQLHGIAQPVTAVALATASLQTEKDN
Summary of the method: as §1

[4] = target: T4, ERG (Homo sapiens, UniProt P11308 1-479)
T4 sequence: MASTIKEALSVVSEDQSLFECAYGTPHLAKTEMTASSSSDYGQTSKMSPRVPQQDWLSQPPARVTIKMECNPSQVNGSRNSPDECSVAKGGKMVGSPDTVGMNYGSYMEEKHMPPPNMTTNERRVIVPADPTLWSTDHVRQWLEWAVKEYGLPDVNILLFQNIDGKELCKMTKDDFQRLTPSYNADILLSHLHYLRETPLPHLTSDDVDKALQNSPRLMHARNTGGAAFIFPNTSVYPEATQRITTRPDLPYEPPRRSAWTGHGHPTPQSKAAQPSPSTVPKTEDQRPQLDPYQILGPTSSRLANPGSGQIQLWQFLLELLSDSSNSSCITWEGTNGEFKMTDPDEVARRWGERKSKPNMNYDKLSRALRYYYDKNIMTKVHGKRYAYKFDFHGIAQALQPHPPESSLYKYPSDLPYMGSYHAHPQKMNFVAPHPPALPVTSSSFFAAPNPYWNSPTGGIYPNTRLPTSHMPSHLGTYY
Summary of the method: as §1

[5] = target: ELF1 (Homo sapiens, UniProt P32519 1-619)
Summary of the method: as §1

[6] = target: T5, EHF (Homo sapiens, UniProt Q9NZC4 1-300)
T5 sequence: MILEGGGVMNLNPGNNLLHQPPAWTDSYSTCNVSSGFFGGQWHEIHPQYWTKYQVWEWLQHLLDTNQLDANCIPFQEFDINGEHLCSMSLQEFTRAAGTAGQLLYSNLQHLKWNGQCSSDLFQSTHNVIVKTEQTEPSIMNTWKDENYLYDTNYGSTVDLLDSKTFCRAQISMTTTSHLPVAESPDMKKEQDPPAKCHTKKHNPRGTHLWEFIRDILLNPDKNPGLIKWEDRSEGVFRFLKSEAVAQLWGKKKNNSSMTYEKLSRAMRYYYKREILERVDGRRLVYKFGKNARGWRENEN
Summary of the method: as §1

[7] = target: SPI1 (Homo sapiens, UniProt P17947 1-270)
Summary of the method: as §1

[8] = target: SPIB (Homo sapiens, UniProt Q01892 1-262)
Summary of the method: as §1

[9] = target: T6, ELK3 (Homo sapiens, UniProt P41970 1-407)
T6 sequence: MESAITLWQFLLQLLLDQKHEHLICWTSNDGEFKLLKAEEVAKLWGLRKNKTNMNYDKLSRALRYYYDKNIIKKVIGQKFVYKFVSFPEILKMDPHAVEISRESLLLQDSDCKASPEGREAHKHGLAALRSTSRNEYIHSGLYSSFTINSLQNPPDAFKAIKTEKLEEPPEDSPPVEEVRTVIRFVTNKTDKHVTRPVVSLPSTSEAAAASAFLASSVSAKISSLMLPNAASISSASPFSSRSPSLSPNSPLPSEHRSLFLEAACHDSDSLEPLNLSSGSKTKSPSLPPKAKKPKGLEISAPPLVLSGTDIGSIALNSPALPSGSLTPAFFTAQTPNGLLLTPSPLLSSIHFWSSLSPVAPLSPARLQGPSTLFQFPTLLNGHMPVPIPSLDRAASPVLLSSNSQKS
Summary of the method: as §1

SPIB, sequence (Q01892 whole entry): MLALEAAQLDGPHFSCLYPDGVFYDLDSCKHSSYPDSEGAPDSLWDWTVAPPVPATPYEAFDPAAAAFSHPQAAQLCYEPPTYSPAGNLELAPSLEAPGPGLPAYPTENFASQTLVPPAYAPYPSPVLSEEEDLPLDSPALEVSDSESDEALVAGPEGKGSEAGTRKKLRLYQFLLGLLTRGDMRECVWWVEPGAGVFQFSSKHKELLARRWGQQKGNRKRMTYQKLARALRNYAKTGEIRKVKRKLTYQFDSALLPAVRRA
ELF1, sequence (P32519 whole entry): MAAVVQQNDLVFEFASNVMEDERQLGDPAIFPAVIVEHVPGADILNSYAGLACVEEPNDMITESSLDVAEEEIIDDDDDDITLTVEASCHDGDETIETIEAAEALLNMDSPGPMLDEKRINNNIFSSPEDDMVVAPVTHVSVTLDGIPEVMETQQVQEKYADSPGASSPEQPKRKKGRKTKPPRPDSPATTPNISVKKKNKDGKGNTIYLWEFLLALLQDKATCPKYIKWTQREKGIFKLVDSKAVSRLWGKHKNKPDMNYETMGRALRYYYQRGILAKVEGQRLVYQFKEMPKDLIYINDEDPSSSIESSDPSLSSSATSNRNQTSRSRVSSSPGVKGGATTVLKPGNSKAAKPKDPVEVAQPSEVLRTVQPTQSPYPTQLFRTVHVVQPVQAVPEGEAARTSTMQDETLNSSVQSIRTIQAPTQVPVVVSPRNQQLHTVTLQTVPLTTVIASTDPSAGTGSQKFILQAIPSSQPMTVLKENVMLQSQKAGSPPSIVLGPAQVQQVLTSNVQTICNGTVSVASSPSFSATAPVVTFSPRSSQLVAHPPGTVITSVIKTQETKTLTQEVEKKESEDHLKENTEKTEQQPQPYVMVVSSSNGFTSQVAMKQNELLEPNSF

Sequence	binding signal [1]	binding signal [2]	binding signal [3]	binding signal [4]	binding signal [5]	binding signal [6]	binding signal [7]	binding signal [8]	binding signal [9]
CGTTTT	1.16 fold enrichment (6-mer frequency, TF over GST control)	1.16 fold enrichment (6-mer frequency, TF over GST control)	1.34 fold enrichment (6-mer frequency, TF over GST control)	1.36 fold enrichment (6-mer frequency, TF over GST control)	1.17 fold enrichment (6-mer frequency, TF over GST control)	1.27 fold enrichment (6-mer frequency, TF over GST control)	1.29 fold enrichment (6-mer frequency, TF over GST control)	1.32 fold enrichment (6-mer frequency, TF over GST control)	1.12 fold enrichment (6-mer frequency, TF over GST control)
TATGAA	1.18 fold enrichment (6-mer frequency, TF over GST control)	1.17 fold enrichment (6-mer frequency, TF over GST control)	1.21 fold enrichment (6-mer frequency, TF over GST control)	1.14 fold enrichment (6-mer frequency, TF over GST control)	1.18 fold enrichment (6-mer frequency, TF over GST control)	1.12 fold enrichment (6-mer frequency, TF over GST control)	1.19 fold enrichment (6-mer frequency, TF over GST control)	1.17 fold enrichment (6-mer frequency, TF over GST control)	1.16 fold enrichment (6-mer frequency, TF over GST control)
GTCTCA	1.34 fold enrichment (6-mer frequency, TF over GST control)	1.32 fold enrichment (6-mer frequency, TF over GST control)	1.35 fold enrichment (6-mer frequency, TF over GST control)	1.36 fold enrichment (6-mer frequency, TF over GST control)	1.41 fold enrichment (6-mer frequency, TF over GST control)	1.32 fold enrichment (6-mer frequency, TF over GST control)	1.39 fold enrichment (6-mer frequency, TF over GST control)	1.41 fold enrichment (6-mer frequency, TF over GST control)	1.32 fold enrichment (6-mer frequency, TF over GST control)
CCTCCC	1.42 fold enrichment (6-mer frequency, TF over GST control)	1.43 fold enrichment (6-mer frequency, TF over GST control)	1.45 fold enrichment (6-mer frequency, TF over GST control)	1.47 fold enrichment (6-mer frequency, TF over GST control)	1.54 fold enrichment (6-mer frequency, TF over GST control)	1.57 fold enrichment (6-mer frequency, TF over GST control)	1.48 fold enrichment (6-mer frequency, TF over GST control)	1.48 fold enrichment (6-mer frequency, TF over GST control)	1.45 fold enrichment (6-mer frequency, TF over GST control)
CGATTG	1.22 fold enrichment (6-mer frequency, TF over GST control)	1.29 fold enrichment (6-mer frequency, TF over GST control)	1.24 fold enrichment (6-mer frequency, TF over GST control)	1.26 fold enrichment (6-mer frequency, TF over GST control)	1.24 fold enrichment (6-mer frequency, TF over GST control)	1.1 fold enrichment (6-mer frequency, TF over GST control)	1.22 fold enrichment (6-mer frequency, TF over GST control)	1.19 fold enrichment (6-mer frequency, TF over GST control)	1.24 fold enrichment (6-mer frequency, TF over GST control)
GATGCT	1.18 fold enrichment (6-mer frequency, TF over GST control)	1.11 fold enrichment (6-mer frequency, TF over GST control)	1.14 fold enrichment (6-mer frequency, TF over GST control)	1.12 fold enrichment (6-mer frequency, TF over GST control)	1.12 fold enrichment (6-mer frequency, TF over GST control)	1.25 fold enrichment (6-mer frequency, TF over GST control)	1.23 fold enrichment (6-mer frequency, TF over GST control)	1.22 fold enrichment (6-mer frequency, TF over GST control)	1.2 fold enrichment (6-mer frequency, TF over GST control)
TCTCTA	1.21 fold enrichment (6-mer frequency, TF over GST control)	1.31 fold enrichment (6-mer frequency, TF over GST control)	1.23 fold enrichment (6-mer frequency, TF over GST control)	1.36 fold enrichment (6-mer frequency, TF over GST control)	1.36 fold enrichment (6-mer frequency, TF over GST control)	1.34 fold enrichment (6-mer frequency, TF over GST control)	1.26 fold enrichment (6-mer frequency, TF over GST control)	1.33 fold enrichment (6-mer frequency, TF over GST control)	1.22 fold enrichment (6-mer frequency, TF over GST control)

From PMC7862700, “An all-to-all approach to the identification of sequence-specific readers for epigenetic DNA modifications on cytosine”
